From PubChem BioAssay (NCATS) come the findings set out here.

Assay [1] can be described thus: Cell Viability - Jurkat (AID 426;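 active = dose-dependent loss of cell ATP signal giving a full or clear fitted curve, ranked by lower potency value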;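 note: potency is the fitted concentration of half-maximal effect; cells exposed to compound for 40 hours at 37 °C before ATP read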). Particulars: qHTS. The essentials:
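Cytotoxicity was scored as loss of cellular ATP, measured by luciferase-based luminescence, in Jurkat clone E6-1 cells after 40 h compound treatment; tamoxifen and doxorubicin served as positive controls.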

A short description of assay [2]: Cell Viability - Hek293 (AID 427;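 active = compounds whose dose-response curve shows a full or clear partial loss of cell viability, called from curve shape rather than a numeric limit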;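 note: potency is the fitted concentration of half-maximal effect; cells exposed to compound for 40 hours at 37 °C before reading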). To be noted: qHTS. The essentials:
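Luminescent ATP read-out (CellTiter-Glo, 20 min RT) after 40 hr compound exposure at 37 °C in complete medium. Signal normalized to DMSO (basal) and 100 uM tamoxifen (100% inhibition); concentration-response fitted with the standard Hill equation to give AC50.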
(Quantitative high-throughput screening tests each substance at several concentrations.)

The nature of assay [3]: Cell Viability - SK-N-SH (AID 435; calls by dose curve;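 note: potency is the fitted concentration of half-maximal effect; compound exposure lasted 40 h at 37 °C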). Particulars: SK-N-SH neuroblastoma cell viability qHTS. The gist of the method:
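SK-N-SH neuroblastoma cells (1500/well) treated 40 h at 37 °C in complete medium; viability read as cellular ATP by CellTiter-Glo luminescence. Normalized to DMSO and 100 uM tamoxifen; AC50 from Hill fits of qHTS concentration-response.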

Assay [4] in a line: Cellular Toxicity (caspase-3) Jurkat (AID 655).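 Note: cells exposed to compound for 16 h at 37 °C before reading.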 To be noted: Jurkat caspase-3 activation, luminescence; caspase-3 activation: at 92.2 µM (top of the series), DMSO = 0%, tamoxifen = 100%. The essentials: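 Jurkat cells (5000/well) in complete medium exposed 16 h at 37 C; caspase-3/7 activity read by Caspase-Glo luminescence after 20 min at room temperature. Normalized to DMSO and 100 uM tamoxifen; AC50 from Hill fits.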

A short description of assay [5]: Cell Viability - LYMP2-004 (AID 966).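 Note: plate controls were DMSO only for no effect and tetraoctylammonium bromide control for full effect; nearly all actives have a fitted effect of over 65% in size.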 To be noted: LYMP2-004 lymphoblastoid cell viability, qHTS; series mostly up to 92.2 µM. The gist of the method: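 Viable-cell number estimated from ATP luminescence (CellTiter-Glo) in 2500 human lymphoblastoid cells/well after 24 hr at 37 C with compound. AC50 fitted to the standard Hill equation.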
Assay [6] in a line: Cell Viability - LYMP2-015 (AID 971).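 Note: 0% = DMSO only and full effect = 92 µM tetraoctylammonium bromide; nearly all actives have a fitted effect of over 55% in size.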 Particulars: LYMP2-015 lymphoblastoid cell viability; series mostly up to 92.2 µM. The essentials: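 AC50 values reflect Hill-model fits of ATP-based luminescence (CellTiter-Glo) from a human lymphoblastoid line, 2500 cells/well, treated 24 hr at 37 C.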
The nature of assay [7]: Cell Viability - LYMP2-019 (AID 973).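 Note: cells exposed to compound for 24 h at 37 °C; nearly all actives have a fitted effect of over 55% in size.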 Note: potency is the fitted concentration of half-maximal effect. Particulars: LYMP2-019 lymphoblastoid cell line viability; series mostly up to 92.2 µM. The essentials: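 AC50 values come from Hill-equation modelling of qHTS concentration-response curves, where viability is measured as luciferase-based ATP luminescence in the lymphoblastoid line after 24 hr compound exposure in complete culture medium.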

Assay [8] in a line: Cell Viability - LYMP2-021 (AID 974).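 Note: compound exposure lasts 24 hours at 37 °C; % is set by controls: 0 for no effect and ±100 for the full control effect; nearly all actives have a fitted effect of over 55% in size.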 Particulars: LYMP2-021 lymphoblastoid cells viability; series mostly up to 92.2 µM. The gist of the method:
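In qHTS format, compounds are tested against 2500 lymphoblastoid cells per well for 24 h; viable cell number is inferred from ATP-driven luciferase light, and Hill-equation fitting yields AC50 values.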

Assay [9] in a line: Cell Viability - LYMP2-025 (AID 976).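 Note: cells exposed to compound for 24 h at 37 °C; plate controls were DMSO only for no effect and tetraoctylammonium bromide control for full effect.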 Particulars: LYMP2-025 lymphoblastoid cell viability; series mostly up to 92.2 µM. The essentials:
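Luminescent ATP readout after 24 hr treatment of a human lymphoblastoid line (LYMP2-025, 2500 cells/well, 37 C). Reagent developed 30 min at room temperature; AC50 fitted with the Hill equation.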

The nature of assay [10]: Cell Viability - LYMP2-006 (AID 978).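 Note: cells exposed to compound for 24 hours; % is set by controls: 0 for no effect and ±100 for the full control effect; nearly all actives have a fitted effect of over 60% in size.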 To be noted: LYMP2-006 lymphoblastoid cell viability, qHTS; series mostly up to 92.2 µM. The essentials: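 Human lymphoblastoid cells (LYMP2-006), 2500/well in complete medium, were treated with compound for 24 hr at 37 C. Cellular ATP was read by CellTiter-Glo luminescence after 30 min, and AC50 values came from Hill-equation fits of concentration-response data.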

The nature of assay [11]: Cell Viability - LYMP2-007 (AID 979).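 Note: cells exposed to compound for 24 h before reading; 0% = DMSO only and the negative end = 92 µM tetraoctylammonium bromide; nearly all actives have a fitted effect of over 60% in size.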 To be noted: LYMP2-007 lymphoblastoid cell viability; series mostly up to 92.2 µM. The essentials: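 Measured via luciferase-based ATP quantitation: lymphoblastoid cells, 24 hr compound exposure at 37 C, AC50 from Hill fits.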
Assay [12] can be described thus: Cell Viability - LYMP2-008 (AID 980).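 Note: cells exposed to compound for 24 h at 37 °C; % is set by controls: 0 for no effect and ±100 for the full control effect; nearly all actives have a fitted effect of over 60% in size.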 To be noted: LYMP2-008 lymphoblastoid cell viability, qHTS; series mostly up to 92.2 µM. The essentials:
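Measured: ATP-dependent luminescence, proportional to viable cell number, in human lymphoblastoid cells treated 24 hr with compound in complete culture medium. Values are AC50s from Hill-equation modelling of qHTS titrations.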

Assay [13] is described as follows: Cell Viability - LYMP2-014 (AID 983).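 Note: cells exposed to compound for 24 h at 37 °C; plate controls were DMSO only for no effect and 92 µM tetraoctylammonium bromide for full effect; nearly all actives have a fitted effect of over 50% in size.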 To be noted: LYMP2-014 lymphoblastoid cells, viability qHTS; series mostly up to 92.2 µM. The essentials:
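Quantitative HTS in lymphoblastoid cells: 24 hr compound exposure, then CellTiter-Glo ATP luminescence. Positive control was tetraoctylammonium bromide, 6.4pM to 92 uM.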

Assay [14] is described as follows: Cell Viability - LYMP2-018 (AID 985).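 Note: plate controls were DMSO only for no effect and tetraoctylammonium bromide at 92 µM for full effect; nearly all actives have a fitted effect of over 50% in size.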 Particulars: LYMP2-018 lymphoblastoid cells, viability (qHTS); series mostly up to 92.2 µM. The gist of the method:
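In this qHTS viability assay, cells are treated for 24 hr and cellular ATP is quantified by luciferase-based luminescence, with tetraoctylammonium bromide as positive control.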

Assay [15] can be described thus: Cell Viability - LYMP2-020 (AID 986).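 Note: cells exposed to compound for 24 h at 37 °C; plate controls were DMSO only for no effect and tetraoctylammonium bromide at 92 µM for full effect; nearly all actives have a fitted effect of over 55% in size.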 To be noted: series mostly up to 92.2 µM. The gist of the method:
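Cells at 2500 per well receive a 24 hr compound exposure at 37 C. Viability is measured as ATP-dependent luciferase luminescence, with AC50 modeled from qHTS concentration-response curves.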

Assay [16] is described as follows: Cell Viability - LYMP1-002 - Assay at 40 hr (AID 994).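 Note: 0% = DMSO only and full inhibition = 92 µM tetraoctylammonium bromide; nearly all actives have a fitted effect of over 60% in size.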 To be noted: LYMP1-002 lymphoblastoid cell viability; series mostly up to 92.2 µM. The gist of the method:
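Concentration-dependent ATP loss after 40 hr treatment at 37 C defined toxicity; AC50 values were obtained by fitting the standard Hill equation.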

A short description of assay [17]: qHTS assay for small molecule antagonists of retinoid X receptor alpha signaling (AID 588546).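 Note: cells stimulated with 9-cis-retinoic acid as agonist; % is set by controls: 0 for no effect and ±100 for the full control effect.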 To be noted: HEK293T RXRa-UAS-bla, beta-lactamase ratio, antagonist mode; measured here: W530 green channel, cytotoxicity proxy. The essentials:
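Beta-lactamase reporter inhibition, read as CCF4 fluorescence ratio (ex 405, em 460/530 nm) after 2 h at RT. HEK293T UAS-bla cells, 2500/well, were stimulated with 9-cis-RA at 500 or 100 nM final alongside test compound for 18 h at 37 C.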

For assay [18], the target named is Voltage-gated inwardly rectifying potassium channel KCNH2 (Homo sapiens) (UniProt Q12809). The assay can be described thus: qHTS Assay for Small Molecule Inhibitors of the Human hERG Channel Activity (AID 588834).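 Note: top concentration of the series differs between compounds; % is set by controls: 0 for no effect and ±100 for the full control effect; lower thallium flux fluorescence means stronger hERG block; nearly all actives have a fitted effect of over 50% in size.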 To be noted: U2OS BacMam hERG, FluxOR thallium flux fluorescence; series mostly up to 92.2 µM. The essentials:
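Thallium serves as surrogate for K+ influx through BacMam-delivered hERG in U2OS cells. Compounds are added for about 10 minutes after dye loading; stimulation buffer then starts flux, monitored kinetically on FDSS.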

Assay [19] in a line: qHTS assay for small molecule agonists of the antioxidant response element (ARE) signaling pathway measured by Nrf2-dependant transcriptional activity - cell viability counter screen (AID 720653; active = well fitted curve in the direction sought with a large enough effect in the repeat runs; an effect the other way counts as inactive or inconclusive; note: % is set by controls: 0 for no effect and ±100 for the full control effect). Particulars: ARE-bla HepG2 viability, CellTiter-Glo ATP luminescence, 16 h; stronger effect = lower value. The gist of the method:
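Cytotoxicity counter screen: intracellular ATP quantified by CellTiter-Glo luminescence in the same ARE-bla HepG2 plates, after 16 h compound exposure and a 2 h beta-lactamase substrate step.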

Each structure is given as a SMILES string. “And” between values parts separate entries of the source, which are not always exact repeats. Equal entries are not always repeated. Results filed as inconclusive are left out. The source made the active and inactive calls. Unless noted, calls come from the whole dose curve; as a rule, active = well fitted curve in the direction sought with a large enough effect; inconclusive = small, poorly fitted or top-dose-only effect, or another doubt; inactive = no such curve, though single readings can be large; an effect the other way counts as inactive or inconclusive.

Chain of Voltage-gated inwardly rectifying potassium channel KCNH2 (Homo sapiens) (Q12809 whole entry, looked up): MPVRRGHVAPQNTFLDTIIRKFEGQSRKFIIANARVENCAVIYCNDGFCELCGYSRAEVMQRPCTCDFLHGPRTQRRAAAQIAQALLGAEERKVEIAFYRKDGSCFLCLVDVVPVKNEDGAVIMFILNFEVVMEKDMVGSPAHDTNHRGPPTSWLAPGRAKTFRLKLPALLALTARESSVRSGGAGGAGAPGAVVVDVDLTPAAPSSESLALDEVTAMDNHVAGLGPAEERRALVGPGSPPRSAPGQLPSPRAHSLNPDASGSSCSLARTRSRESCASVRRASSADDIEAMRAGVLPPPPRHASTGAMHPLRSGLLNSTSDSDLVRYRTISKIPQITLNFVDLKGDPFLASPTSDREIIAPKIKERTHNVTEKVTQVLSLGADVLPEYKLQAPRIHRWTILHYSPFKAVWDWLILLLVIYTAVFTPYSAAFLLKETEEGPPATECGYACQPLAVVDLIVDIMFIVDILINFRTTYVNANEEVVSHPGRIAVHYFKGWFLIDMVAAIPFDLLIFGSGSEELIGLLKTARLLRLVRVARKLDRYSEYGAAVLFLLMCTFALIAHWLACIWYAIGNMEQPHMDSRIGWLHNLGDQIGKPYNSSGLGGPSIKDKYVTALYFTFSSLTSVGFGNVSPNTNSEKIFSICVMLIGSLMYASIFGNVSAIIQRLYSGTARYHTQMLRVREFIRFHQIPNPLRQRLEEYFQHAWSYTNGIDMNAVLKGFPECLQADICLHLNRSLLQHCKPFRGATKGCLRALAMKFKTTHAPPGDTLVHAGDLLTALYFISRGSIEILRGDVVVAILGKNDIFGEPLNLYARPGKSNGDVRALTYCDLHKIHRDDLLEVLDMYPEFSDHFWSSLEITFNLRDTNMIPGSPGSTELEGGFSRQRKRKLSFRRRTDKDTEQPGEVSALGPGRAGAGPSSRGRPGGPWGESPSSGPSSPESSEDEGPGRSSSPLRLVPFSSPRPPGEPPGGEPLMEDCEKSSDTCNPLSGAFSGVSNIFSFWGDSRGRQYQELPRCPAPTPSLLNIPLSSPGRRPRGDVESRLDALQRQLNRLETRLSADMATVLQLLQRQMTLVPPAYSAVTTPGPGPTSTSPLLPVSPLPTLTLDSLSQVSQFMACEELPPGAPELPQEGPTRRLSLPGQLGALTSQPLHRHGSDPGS

Turning to `CCOP(=O)(OCC)OCC`, the Potency in assay [1], in [2] and in [3] was > 92 µM (inactive) each time. In assay [4], the caspase-3 activation was -0.738% (inactive). Further, the Potency result in assay [5], in [6], in assay [7], in assay [8], in [9] and in assay [10] was “inactive” in each case. Further, the Potency result in assay [11], in assay [12], in assay [13], in [14], in assay [15] and in assay [16] was “inactive” in each case. Moreover, the Potency result in assay [18] was “inactive”. In addition, the max response in assay [17] was 9.41% and -13.4%; in assay [19] it was -1.09% (inactive) and -8.89% (inactive).

In the case of `C=CC(=O)OCCO`, in assay [4], the caspase-3 activation was 15.3% (inactive). Also, the Potency result in assay [9], in [16] and in assay [18] was “inactive” in each case. In assay [17], the max response is -12.5%.

Turning to `CC(=O)[O-].CC(=O)[O-].CC(=O)[O-].[Cr+3]`, the Potency in [1], in [2] and in assay [3] was > 92 µM (inactive) each time. Further, the caspase-3 activation in assay [4] is 0.251% (inactive). Further, the Potency result in assay [5], in assay [6], in [7], in [8], in [9] and in [10] was “inactive” throughout. Further, the Potency entry in assay [11], in assay [12], in assay [13], in assay [14], in assay [15] and in assay [16] was “inactive” in each case. Moreover, the Potency entry in assay [18] is “inactive”. Moreover, the max response in [17] is -2.43%; in assay [19] it was 2.78% (inactive).

As for `CCOS(C)(=O)=O`, the Potency in assay [1], in assay [2] and in assay [3] was > 92 µM (inactive) each time. For the same molecule, the caspase-3 activation in assay [4] is 0.622% (inactive). Besides, the Potency entry in assay [5], in [6], in assay [7], in assay [8], in assay [10] and in assay [11] was “inactive” in each case. For the same molecule, the Potency entry in assay [12], in assay [13], in assay [14], in [15], in assay [16] and in assay [18] was “inactive” in each case. Besides, the max response in assay [17] was -8.7%; in assay [19], -5.61% (inactive).

Turning to `O=[N+]([O-])c1cc(Cl)c(Cl)cc1Cl`, the Potency in assay [1], in [2] and in assay [3] was > 92 µM (inactive) throughout. Moreover, in assay [4], the caspase-3 activation was 2.39% (inactive). Also, the Potency entry in [5], in assay [6], in assay [7], in assay [8], in assay [9] and in assay [10] was “inactive” in each case. Further, the Potency result in assay [11], in [12], in assay [13], in assay [14], in [15] and in [16] was “inactive” throughout. Besides, the Potency result in assay [18] is “inactive”. The values for the max response in [17] and in [19] were 2.5% and -7.17% (inactive), respectively.

For `CCC[N+](=O)[O-]`, the Potency in assay [1], in assay [2] and in assay [3] was > 92 µM (inactive) each time. In assay [4], the caspase-3 activation was -1.47% (inactive). Besides, the Potency result in [5], in assay [6], in assay [7], in assay [8], in [9] and in assay [10] was “inactive” in each case. Further, the Potency entry in assay [11], in assay [12], in assay [13], in assay [14], in [15] and in [16] was “inactive” throughout. Moreover, the Potency result in [18] was “inactive”. Also, the max response in [19] is -3.7% (inactive).

As for `O=[N+]([O-])c1ccccc1CCl`, the Potency is > 92 µM (inactive) in [2], > 92 µM (inactive) in assay [3] and 63.1 µM (active) in [7]. Besides, the caspase-3 activation in [4] is -0.153% (inactive). Moreover, the Potency entry in [5], in assay [9], in assay [13], in [16] and in assay [18] was “inactive” each time. Besides, the max response was 9.99% in assay [17] and -9.56% (inactive) in [19].

For `[O-][Cl+]O`, the Potency in [1], in assay [2] and in assay [3] was > 92 µM (inactive) in each case. Also, the caspase-3 activation in [4] was 0.134% (inactive). The Potency entry in assay [5], in assay [6], in assay [7], in [8], in assay [9] and in [10] was “inactive” each time. The Potency entry in assay [11], in assay [12], in assay [13], in assay [14], in assay [15] and in assay [16] was “inactive” each time. Further, the Potency result in assay [18] is “inactive”. Besides, the figures for the max response in assay [17] and in assay [19] were 0.141% and 3.42% (inactive), respectively.
